Measured values published in the supplement of paper PMC6555819.

Columns and labels:
Assay in all cases: PBM binding z-score (relative to random genomic background probes); higher = stronger binding; sequences stand for … in GC…GCGATTGACAGCGTAGAATGAAGG
[1] = test system: PPARg:RXRa DBDmut IVT, anti-RXR (DBD mutation: RXRa K156A/R161A, NR concentration 270 nM, RXRa partner concentration 90 nM)
Method in brief: (§1)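 Binding z-scores were set against random background probes. The data came from custom Agilent 4×180K protein-binding microarrays carrying double-stranded probes with 34-nt variable regions, incubated 1 h with ligand-free nuclear receptor dimers. Partner-specific antibodies detected binding, and scanned fluorescence was regression-normalized.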

[2] = test system: PPARg:RXRa IVT, anti-PPARg (NR concentration 270 nM, RXRa partner concentration 90 nM)
Method in brief: as §1

[3] = test system: PPARg DBDmut:RXRa IVT, anti-PPARg (DBD mutation: PPARg1 K132A/R137A, NR concentration 270 nM, RXRa partner concentration 90 nM)
Method in brief: as §1

[4] = test system: PPARg DBDmut IVT, anti-PPARg (DBD mutation: PPARg1 K132A/R137A, NR concentration 270 nM)
Method in brief: as §1

[5] = test system: PPARg homodimer (NR concentration 180 nM)
Method in brief: as §1

[6] = test system: PXR:RXRa (NR concentration 270 nM, RXRa partner concentration 90 nM)
Method in brief: as §1

[7] = test system: PXR homodimer (NR concentration 270 nM)
Method in brief: as §1

[8] = test system: RARa:RXR (NR concentration 270 nM, RXRa partner concentration 90 nM)
Method in brief: as §1

[9] = test system: RARa homodimer (NR concentration 270 nM)
Method in brief: as §1

[10] = test system: RARb:RXRa (NR concentration 270 nM, RXRa partner concentration 90 nM)
Method in brief: as §1

Sequence | PBM binding z-score [1] | PBM binding z-score [2] | PBM binding z-score [3] | PBM binding z-score [4] | PBM binding z-score [5] | PBM binding z-score [6] | PBM binding z-score [7] | PBM binding z-score [8] | PBM binding z-score [9] | PBM binding z-score [10]
GATACAGGGTCATGGCCAGAGTACGCGTATTGAT | 3.28 | 4.13 | 0.893 | -0.182 | 1.88 | 4.2 | -0.295 | 5.43 | 0.00513 | 4.31
CAAACTAGGTCACCGGAAGGTCAAACTCCGCATG | 8.32 | 8.83 | 5.1 | 4.65 | 8.25 | 6.17 | 2.46 | 7.35 | 2.71 | 5.14
CCTAGCAGGCCAGTGTCACTCAAGCATTTCGCTT | 1.35 | 0.117 | -1.21 | -1.52 | -0.723 | -0.407 | -0.826 | -0.184 | -0.658 | 0.286
ACTAGCAGGCCAAGGGCCACTCAAGATTAGTCCG | 0.244 | 0.822 | -0.352 | -1.82 | -0.633 | -0.879 | -0.75 | -0.678 | -0.685 | 0.884
CGTCCAAGATCAGCAGGTCAGTGAAAGCGACGTG | 0.000191 | -0.104 | -0.863 | -0.238 | 0.712 | 0.136 | -0.221 | 0.583 | -0.407 | 1.97
TTACCAAGGTGAGCTGACGTCGTTGATCCAACTC | 0.771 | 1.43 | -0.733 | -0.641 | -0.886 | -0.363 | -0.913 | -0.1 | -1.03 | 0.866
CCTAGTTGGTAAGGAGGTCACACACCGGATATGA | 1.63 | 4.06 | 0.9 | 0.468 | 2.82 | 3.83 | 1.4 | 4.14 | 1.52 | 3.04
GTACCAAGCTGAATAGGTCGTTGATGAGTAGGCG | -0.646 | -0.114 | -1.16 | -0.822 | -1.1 | -0.255 | -0.471 | 0.235 | -0.336 | 0.0822
GCGACTGGGGTATCAGCAGGTTACCATAACTTAA | 1.21 | 0.938 | -0.348 | -0.554 | 0.313 | -0.149 | -0.238 | 0.3 | -0.218 | 0.249
ACTAGCATGCCAAGTTTGGGTCACTCAAACAAAG | -0.0858 | 0.673 | -0.779 | -0.563 | 0.0985 | 0.71 | -0.444 | 1.14 | -0.448 | 1.28
GCGACTGGGGCATCAGCAGGTTAACATAACTTAA | 3.98 | 3.26 | -0.488 | -1.04 | 0.292 | 0.289 | -0.239 | 0.486 | -0.18 | 0.898
CCTTACGGGTGACTGACAGGTTATAGCATTTGGA | 1.95 | 1.09 | 0.0764 | -0.581 | 0.697 | 0.299 | -0.0252 | 0.82 | 0.181 | 0.546
ATCGAAAGGTCGAAGGTGAGTTTACCCACCCGAA | 0.357 | 2.21 | 0.513 | 0.511 | 1.48 | 4.03 | 1.02 | 4.05 | 0.0951 | 3.85
CGAACTAGGTCCTCCAGGACAGTGAATACATTGA | 3.46 | 2.42 | 0.246 | -0.00333 | -0.188 | -0.555 | -0.316 | -0.262 | -0.913 | -0.0568
TCGAGTAGGTTAGTGGCATTCAGAATGGCGTCGA | 2.03 | 1.11 | -1.08 | -0.671 | 0.509 | -0.288 | -0.134 | -0.0955 | -0.37 | 0.0922
CCGACTGGGGCAAGGATACCATAACGCACAGCCA | 2.53 | 2.44 | -1.12 | -0.391 | 0.238 | -0.678 | -0.593 | -0.387 | 0.23 | 0.558
ACTCGGAGCACAAAGGTCAGAGCTACGCCAGTGA | 0.735 | 2.74 | -0.286 | -0.435 | 2.92 | 3.62 | 0.191 | 4.5 | 0.544 | 4.29
GTTTACGGGTCAAAGGTTATAGCATGAATAGAAT | 4.49 | 6.3 | 1.34 | 0.914 | 2.36 | 6.4 | 0.568 | 8.19 | 0.857 | 4.66
CCGACTAGGGCATAAGGTTACCATAAGCCAGCCC | 4.2 | 3.79 | -0.186 | -0.826 | 1.57 | 0.295 | -0.287 | 1.7 | -0.466 | 1.86
